B2AR ag: activates human beta-2 adrenergic receptor causing internalization; Am2.2-beta2AR cells, FAP receptor internalization, flow cytometry; response, % (test concentration not listed); AID 504454; hit rate 0.43% among 340,000;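 active means response above a set limit, near 3 SD of response in nonfluorescent compounds, cut at about 42% in these data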
Target sequence (P07550 whole entry, looked up): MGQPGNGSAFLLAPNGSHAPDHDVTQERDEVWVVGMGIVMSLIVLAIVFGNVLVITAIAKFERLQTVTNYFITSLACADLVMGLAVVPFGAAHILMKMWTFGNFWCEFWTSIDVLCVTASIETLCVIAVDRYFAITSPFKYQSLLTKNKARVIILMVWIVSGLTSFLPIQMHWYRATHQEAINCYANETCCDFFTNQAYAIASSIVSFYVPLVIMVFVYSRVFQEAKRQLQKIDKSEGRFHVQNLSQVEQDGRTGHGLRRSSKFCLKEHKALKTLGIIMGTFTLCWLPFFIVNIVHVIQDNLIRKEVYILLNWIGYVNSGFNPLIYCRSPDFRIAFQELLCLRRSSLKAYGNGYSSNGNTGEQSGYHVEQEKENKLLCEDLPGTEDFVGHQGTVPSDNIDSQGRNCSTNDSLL
tim10-1 inh: growth inhibitors of tim10-1 mutant yeast | S. cerevisiae tim10-1 ts strain growth, BacTiter-Glo, 24 h | inhibition, % at 20 µM | hit rate 2.2% among 330,000 | AID 463190;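 active means inhibition of at least 40%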;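 further: mutant grown at 25 °C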
TIM10 inh: TIM10 yeast growth inhibition | inhibition, % at 10 µM | AID 463195 | hit rate 1.4% among 330,000 | S. cerevisiae TIM10 strain growth, BacTiter-Glo luminescence, 24 h;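 active means inhibition of 40% or more at the single tested concentration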;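 further: wild-type TIM10 isogenic control strain grown at permissive 25 °C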
PfHsp90 set2: inhibits growth of yeast expressing Plasmodium falciparum Hsp90. S. cerevisiae expressing PfHsp90, BacTiter-Glo ATP, 48 h; yeast lacking PDR1 and PDR3 efflux regulators. inhibition, % at 9.4 µM. hit rate 0.32% among 310,000. AID 504621;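 active means every replicate shows inhibition above about 80%, whatever the replicate mean, limit read from the data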
tim23-1 inh: growth inhibitors of tim23-1 mutant yeast. inhibition, % at 20 µM. hit rate 1.3% among 330,000. S. cerevisiae tim23-1 growth, BacTiter-Glo luminescence, 24 h. AID 463212;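 active means growth inhibition of the mutant yeast at or above 50%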;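 further: temperature-sensitive mutant grown at 25 °C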
tim10-1 conf: confirmation of tim10-1 mutant yeast growth inhibitors; inhibition, % at 20 µM; shares compounds with tim10-1 inh; hit rate 56% among 7,400; S. cerevisiae tim10-1 ts strain growth, BacTiter-Glo, 24 h;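 active means inhibition of yeast growth at or above a set limit in either of two repeat tests at 20 µM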;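 further: tim10-1 mutant grown at permissive 25 °C to find synthetic lethal compounds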
Hits are given with their value; i = inactive; nt = no result given. Rows were chosen to be rich in hits. Some 3.8% of all compounds tested hit in one or more screens of this group.

SMILES	B2AR ag	tim10-1 inh	TIM10 inh	PfHsp90 set2	tim23-1 inh	tim10-1 conf
Nc1ccc2c(c1)-c1ccc(F)cc1C2=O	i	nt	nt	i	nt	nt
O=C(c1cc(COc2ccc(F)c(F)c2)on1)N1CCN(C2CCCCC2)C(=O)C1	i	40.4	i	i	i	i
CC(C)C[C@H](N)c1nnc(SCC(=O)Nc2ccc(Br)cc2)o1	i	43.4	i	i	i	i
N/C(=N\OC(=O)CCCOc1ccccc1)c1ccc([N+](=O)[O-])cc1	i	54.8	i	i	i	41.8
CSCCC(NC(=O)c1ccco1)C(=O)NC1CCCCCC1 (stereo not given)	i	i	i	nt	i	nt
COc1cc(C(=O)NCC2CCCO2)ccc1OCc1ccc(Cl)cc1Cl (stereo not given)	i	43.0	i	i	i	29.6
COc1ccccc1NC=C1C(=O)OC2(CCCCC2)OC1=O	i	40.4	i	nt	i	i
CCN(CC)c1ccc(C(=C2C=CC(=[N+](CC)CC)C=C2)c2ccc(S(=O)(=O)O)cc2S(=O)(=O)[O-])cc1	i	nt	nt	nt	nt	nt
CC1=C/C(=C(/c2cc(C)c(O)c(Br)c2)c2ccccc2S(=O)(=O)O)C=C(Br)C1=O	i	54	i	i	i	44
CCOc1ccccc1Nc1nc(-c2sc(C)nc2C)cs1	i	47.1	i	i	i	i
CNCc1ccccc1Sc1cccc2ccccc12	i	41.0	i	i	i	i
CCOC(=O)c1cc(-c2ccncc2)nc2c1c(C)nn2-c1ccccn1	i	45.3	i	i	i	33.9
Cn1cc(Cl)c(C(=O)N/N=C/c2ccc3c4c(cccc24)CC3)n1	i	i	i	i	i	nt
CC(C)CN(C(=O)Cn1c(C(F)(F)F)nc2ccccc21)c1c(N)n(Cc2ccccc2)c(=O)[nH]c1=O	i	nt	nt	i	nt	nt
Nc1nccnc1C(=O)OCC(=O)Nc1ccc2[nH]c(=O)[nH]c2c1	i	i	i	i	i	nt
O=C(O)C1CCCC2CN3CCc4c([nH]c5ccccc45)C3C(O)C21 (stereo not given)	i	i	i	i	i	nt
Cn1c(=O)c2c(nc(SCCN3CCOCC3)n2Cc2cccc3ccccc23)n(C)c1=O	i	43.5	i	nt	i	i
CCC(C)(C)NC(=S)Nc1ccccc1C	i	i	i	i	i	nt
O=C(ON=C1CCN(S(=O)(=O)c2ccccc2)CC1)c1ccccc1	i	58	i	nt	i	56
COc1ccc(C(=O)C(c2ccccc2)N2CCOCC2)cc1 (stereo not given)	i	i	i	i	i	nt
O=C1C=CCC(/C=C/c2ccccc2)O1 (stereo not given)	nt	54.8	i	nt	i	i
C=CCOc1ccc(CNc2ccc(NC(=O)CC(C)C)cc2)cc1OC	i	i	i	i	i	nt
CN1CCCC(CC2Oc3ccccc3Sc3ccccc32)C1 (stereo not given)	nt	40.1	i	i	i	i
Cc1ccc(NC(=S)NCc2cccs2)cc1	i	i	i	i	i	nt
COc1ccc(C)cc1CN(C)c1ccc(S(=O)(=O)N2CCN(C)CC2)cn1	i	i	i	nt	i	nt
SMILES	B2AR ag	tim10-1 inh	TIM10 inh	PfHsp90 set2	tim23-1 inh	tim10-1 conf
CCc1ccc(C(=O)Nc2cc(S(=O)(=O)N3CCOCC3)ccc2N2CCOCC2)cc1	i	i	i	i	i	nt
CCN(CC)S(=O)(=O)c1cccc(NC(=O)c2ccc(SC)cc2OC)c1	i	43.3	i	i	i	37.4
CCCN(CC(=O)Nc1ccccc1C)C(=O)/C=C/c1ccc(S(=O)(=O)N2CCCCCC2)cc1	i	i	i	nt	i	nt
Cc1csc(N2C(=O)C3C4CCC(O4)C3C2=O)n1 (stereo not given)	i	nt	nt	i	nt	nt
CCOC(=O)Nc1ccc(C(=O)NCC2CCCO2)cc1 (stereo not given)	i	43.0	i	i	i	i
COc1ccc(C(=O)/C=C/c2ccccc2)c(OC)c1	i	40.2	i	i	i	i
O=C(c1ccc2c3n(nc2c1)-c1ccccc1CO3)N1CCCCC1	i	51.0	i	i	i	48.5
Cc1ccc(/C(N)=N/OC(=O)CN(C)S(=O)(=O)c2ccc(C)cc2)cc1	i	46.7	i	i	i	i
N#Cc1c(NC(=O)c2ccc(Cn3cc(Br)cn3)o2)sc2c1CCCCCC2	i	41.2	i	i	i	32.2
CC(=O)c1sc(N/N=C\c2c(O)ccc3ccccc23)nc1C	i	42	i	i	i	i
Cc1ccccc1CN1CCN(c2nc3ccccc3s2)CC1	i	41	i	i	i	i
CCn1nccc1C(=O)Nc1cc(Cl)cc(Cl)c1	i	41	i	i	i	i
CCc1nc(N)c(C#N)c(-c2cccn2C)c1C	i	41	i	i	i	i
COCCNC(=O)c1cc(-c2ccccn2)nc2ccc(S(=O)(=O)N3CCC(C)CC3)cc12	i	i	i	i	i	nt
O=C(NCc1ccc2[nH]c3c(c2c1)CCCC3)c1ccc(S(=O)(=O)N2CCCCC2)cc1	i	i	i	i	i	nt
CCCCCCC[C@@H](C/C=C/CCC(=O)N(C)C/C(=C/Cl)C/C(=C\C(=O)N1C[C@H](O)CC1=O)OC)OC	i	i	i	i	i	nt
COc1ccc(CN2CCN(CC(O)Cn3c4ccccc4c4ccccc43)CC2)cc1 (stereo not given)	i	i	i	i	i	nt
O=C(NCc1ccccc1)C(Cc1ccccc1)N1C(=O)C2C3CCC(C3)C2C1=O (stereo not given)	i	40.4	i	nt	i	i
COc1ccccc1C(=O)Nc1nnc(S(=O)(=O)N2CCCCC2)s1	i	47.6	i	i	i	i
O=C(NCc1cc([N+](=O)[O-])ccc1O)c1cccnc1Sc1ccccc1Cl	i	i	i	i	i	nt
CCOC(=O)c1c(O)c2cc(Cl)ccc2n(CC)c1=O	i	i	i	nt	i	nt
CCOc1ccc2oc(C(=O)N(CCOC)c3c(N)n(CC(C)C)c(=O)[nH]c3=O)c(C)c2c1	i	i	i	i	i	nt
CCn1c(SCc2ccc(Cl)cc2)nc2nc3c(cc2c1=O)CCCC3	i	i	i	i	i	nt
CCOc1cc(/C=C2\C(=O)N(Cc3ccc(C)cc3)C(C)=C2C(=O)OC)ccc1O	i	44.1	i	i	i	i
CC(=O)c1sc(NC(=O)c2c(F)cccc2F)nc1-c1ccccc1	i	51.5	i	i	i	i
SMILES	B2AR ag	tim10-1 inh	TIM10 inh	PfHsp90 set2	tim23-1 inh	tim10-1 conf
O=S(=O)(c1cccc(F)c1)N1CCN(Cc2cc3c(cc2Br)OCCO3)CC1	i	i	i	i	i	nt
CC(=O)Nc1ccc(OS(=O)(=O)c2ccc(C)cc2C)cc1	i	i	i	i	i	nt
CCOC(=O)C(C#N)=C1CCN(Cc2ccccc2)CC1	i	i	i	i	i	nt
O=C(COc1ccc(Br)cc1)NC(=S)Nc1ccccc1N1CCOCC1	i	i	i	i	i	nt
CC(COc1ccc(/C=C/c2ccccc2)cc1)[N+](C)(C)C (stereo not given)	i	i	i	i	i	nt
Cc1ccc(-c2nc(C#N)c(NCc3cccc4c3OCO4)o2)cc1	i	44	i	i	i	i
COc1ccc(NS(=O)(=O)c2ccc3oc4ccccc4c3c2)cn1	i	44	i	i	i	36
Cc1cccc(C)c1N/C=C/c1onc(C)c1[N+](=O)[O-]	i	i	i	i	i	nt
CCCCn1c(N)c(N(CCC(C)C)C(=O)C2CC(=O)N(c3ccccc3OCC)C2)c(=O)[nH]c1=O (stereo not given)	i	i	i	i	i	nt
O=C(NN1CCCCC1)c1cnn2c(C(F)F)cc(-c3ccccc3)nc12	i	i	i	i	i	nt
O=C(Nc1nnc(C2=COCCO2)o1)c1ccc([N+](=O)[O-])cc1	i	46	i	i	i	35
